Measured values: PubChem BioAssay (NCATS)
Inconclusive results are not listed. Active and inactive are the calls of the source. Calls come from the whole dose curve; as a rule, active = well fitted inhibition curve with a large enough effect; inconclusive = small, poorly fitted or top-dose-only effect; inactive = no such curve, though single readings can be large or run the other way.

Assay: P-glycoprotein substrates identified in KB-3-1 adenocarcinoma cell line, qHTS therapeutic library screen (AID 1346986); note: nearly all actives have a fitted effect of over 60% in size;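 note: potency is for cytotoxicity meaning loss of cell viability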
Conditions: KB-3-1 parental cells viability, CellTiter-Glo, 72 h; series mostly up to 44.5 µM; activity change, negative = cytotoxicity: at the top concentration
Method: The ATP-binding cassette transporters P-glycoprotein (P-gp) is known to limit brain penetration of many chemotherapy drugs. […] We used the CellTiter-Glo viability assay to test library compounds against the parental KB-3-1 human cervical adenocarcinoma cell line and the colchicine-selected sub-line KB-8-5-11 that over-expresses P-gp. KB-8-5-11 cells were also tested in the presence of a P-gp inhibitor (tariquidar) to assess reversability of transporter-mediated resistance. Of the tested compounds, a total of 90 P-gp substrates were identified including 55 newly identified P-gp substrates. Substrates were confirmed using an orthogonal killing assay against HEK-293 cells transfected with P-gp. As exemplars, we confirmed that AT7159 (cyclin-dependent kinase inhibitor); AT9283, (Janus kinase 2/3 inhibitor); ispinesib (kinesin spindle protein inhibitor); gedatolisib (PKI-587, phosphoinositide 3-kinase/mammalian target of rampamycin inhibitor); GSK-690693 (AKT inhibitor); and KW-2478 (heat shock protein 90 inhibitor) were substrates , and direct ATPase stimulation was assessed. ABCG2 was also found to confer high levels of resistance to AT9283, GSK-690693 and gedatolisib, while ispinesib, AT7519 and KW-2478 were weaker substrates.
The HeLa derivative cell line, KB-3-1, and its colchicine-selected, P-gp-overexpressing subline, KB-8-5-11 were maintained in DMEM with 10% FCS and Pen/Strep with glutamine at 37 degree C in 5% CO2. For KB-8-5-11 cells, colchicine was added to the medium at a concentration of 100 ng/mL. HEK-293 cells transfected with empty vector (pcDNA) or vector containing human ABCB1 (MDR-19) or ABCG2 (R-5) have been described previously (Robey, Lin, Qiu, Chan & Bates, 2011) and were maintained in EMEM supplemented with 10% FCS, Pen/Strep and glutamine with 2 mg/ml G418 to select for the expression of the transporter. Cultures were confirmed to be free of mycoplasma infection using the MycoAlert Mycoplasma Detection Kit (Lonza, Walkersville, MD). For the screen, assay medium was identical to culture medium except for KB-8-5-11 where colchicine was excluded from the medium.
All cell lines were plated into 1536-well plates at 500 cells/well in 5 uL media. Compounds were then pinned in dose-response using a 1536-head pin tool (Kalypsis, San Diego, CA) and plates were incubated at 37 degree C in 5% CO2 for an additional 72 h. CellTiter-Glo reagent (Promega) was dispensed into the wells, incubated for 5 min and luminescence was read on a ViewLux instrument (Perkin-Elmer). Cytotoxic compounds were defined as those that yielded a curve class of -1.1, -1.2, -2.1, -2.2, -2.3, or -2.4, a maximum response of >50% and an AC50 of < 10 uM. Cherry-picked hits from screening analysis were tested with both the KB pair of cell lines, and the pcDNA (empty vector control) and MDR-19 (P-gp overexpressing) pair were tested, in the absence and presence of tariquidar.
Potency is the fitted concentration of half-maximal effect.

SMILES	outcome	Potency
COC12CC3C(C(C)C1=CC(=O)O2)C(O)C(OC(C)=O)C1C(C)(C)C(OC(C)=O)CCC31C (stereo not given)	inactive [at 17.4 µM]	
Cc1ncc([N+](=O)[O-])n1CC(O)CN1CCOCC1 (stereo not given)	inactive	
O=c1c2ccccc2nc2n1CCC2O (stereo not given)	inactive [at 93.4 µM]	
C/C=C(/C)C(=O)O[C@H]1C=C(C)C[C@H](OC(=O)c2ccc(O)cc2)C2[C@](O)(C(C)C)CC[C@@]21C (stereo not given in full)	inactive [at 17.4 µM]	
OCC1=CC[C@@H]2C=CO[C@@H](O[C@@H]3O[C@H](CO)[C@@H](O)[C@H](O)[C@H]3O)[C@H]12	inactive	
C=C1[C@H]2[C@H](O[C@@H]3O[C@H](COC(=O)/C=C/c4cc(OC)c(O)c(OC)c4)[C@@H](O)[C@H](O)[C@H]3O)OC=C(C(=O)O)[C@H]2C[C@@H]1O	inactive [at 17.4 µM]	
CCC(NC(=O)CC(NC(=O)C(CO)NC(=O)C(CC)NC(=O)c1ccc[nH]1)c1ccccc1)C(=O)O (stereo not given)	inactive [at 17.4 µM]	
CO[C@@]12CC3[C@@H]([C@@H](O)[C@@H](OC(C)=O)C4[C@](C)(COC(C)=O)CCC[C@]34C)[C@@H](C)C1=CC(=O)O2 (stereo not given in full)	inactive [at 17.4 µM]	
C=C/C=C/[C@@H]1OC[C@H](/C=C/C=C/C)[C@H]1O	inactive [at 93.4 µM]	
CC(=O)NC(CCC(=O)O)C(=O)NCCc1ccc(O)cc1 (stereo not given)	inactive	
C[C@@H]1O[C@@H](O[C@H]2[C@H](OC(C#N)c3ccc(O)cc3)O[C@H](CO)[C@@H](O)[C@@H]2O)[C@H](O)[C@H](O)[C@H]1O (stereo not given in full)	inactive [at 17.4 µM]	
CC1(C)CCCC2(C)C(CO)C3CCC2C31 (stereo not given)	inactive	
N#CC1C(=O)Nc2scc(-c3ccc(-c4ccccc4O)cc3)c2C1=O (stereo not given)	inactive	
COC(=O)CC[C@@H](C)[C@H]1CC[C@H]2[C@@H]3CC(=O)[C@H]4C[C@H](OC(C)=O)CC[C@]4(C)[C@H]3CC[C@]12C	inactive	
CC1(C)NC2N(C1=O)c1ccccc1C2(O)CC(C(=O)O)n1cnc2ccccc2c1=O (stereo not given)	inactive [at 17.4 µM]	
CCN[C@@H]1C[C@H](N)[C@@H](O[C@H]2OC(CN)=CC[C@H]2N)[C@H](O)[C@H]1O[C@H]1OC[C@](C)(O)[C@H](NC)[C@H]1O	inactive	
CC(=O)O[C@@H]1[C@H](O[C@@H]2O[C@H](CO)[C@@H](O)[C@H](O)[C@H]2O)[C@@H](O[C@@H]2O[C@@H](C)[C@H](O)[C@@H](O[C@@H]3O[C@H](CO)[C@@H](O)[C@H](O)[C@H]3O)[C@H]2O)[C@H](OC(=O)C23CCC4(C)C(=CCC5C6(C)CC(O)C(O[C@@H]7O[C@H](C(=O)O)[C@@H](O)[C@H](O)[C@H]7O)C(C)(C(=O)O)C6CCC54C)C2CC(C)(C)CC3O)O[C@@H]1C (stereo not given in full)	inactive [at 9.29 µM]	
CC(CCC1(O)OC2CC3C4CCC5CC(O[C@@H]6O[C@H](CO)[C@@H](O)[C@H](O)[C@H]6O[C@@H]6OC[C@@H](O)[C@H](O)[C@H]6O)C(O)CC5(C)C4CCC3(C)C2C1C)CO[C@@H]1O[C@H](CO)[C@@H](O)[C@H](O)[C@H]1O (stereo not given in full)	inactive [at 9.29 µM]	
C=C1CC2[C@]3(C)C(=C(O)C(=O)[C@@]2(C)[C@]2(C(=O)OC)C(=O)C(C)OC(=O)[C@@]12C)C(C)(C)C(=O)CC3O (stereo not given in full)	inactive [at 17.4 µM]	
Cc1cc(O)cc(Oc2cc(C)c(C(=O)O)c(O)c2)c1	inactive	

SMILES	outcome	Potency
C=C1CCC[C@]2(C)C[C@]3(O)OC(=O)C(C)=C3C[C@@H]12	inactive	
CC(C)=CCC[C@](C)(O[C@@H]1O[C@H](CO[C@@H]2OC[C@@H](O)[C@H](O)[C@H]2O)[C@@H](O)[C@H](O)[C@H]1O)[C@H]1CC[C@]2(C)[C@@H]1[C@H](O)C[C@@H]1[C@@]3(C)CC[C@H](O[C@@H]4O[C@H](CO)[C@@H](O)[C@H](O)[C@H]4O[C@@H]4O[C@H](CO)[C@@H](O)[C@H](O)[C@H]4O)C(C)(C)[C@@H]3CC[C@]12C	inactive [at 17.4 µM]	
COc1cc(C2Oc3c(O)cc(CCCO)cc3C2CO)ccc1O[C@H]1O[C@H](C)[C@@H](O)[C@H](O)[C@@H]1O (stereo not given in full)	inactive [at 17.4 µM]	
C=C1[C@H]2CC[C@]3(O)[C@@](CC[C@@H]4[C@](C)(C(=O)O)CCC[C@]43C)(C2)[C@H]1OC(=O)/C(C)=C\C	inactive [at 17.4 µM]	
Cc1cc(O)c(C(C)C)cc1O[C@@H]1O[C@H](CO)[C@@H](O)[C@H](O)[C@H]1O	inactive	
CC(CCC1C(C(=O)O)=CC(=O)CC1(C)C)O[C@@H]1O[C@H](CO)[C@@H](O)[C@H](O)[C@H]1O (stereo not given in full)	inactive	
O=C(NC[C@H](O)CN1CCc2ccccc2C1)c1cc(NC2COC2)ncn1	inactive	
CCCC(N[C@@H](C)C(=O)N1[C@H](C(=O)O)C[C@@H]2CCCC[C@@H]21)C(=O)OCC (stereo not given in full)	inactive	
CNC(=O)[C@H]1O[C@@H](n2cnc3c(NCc4ccc(N)c(I)c4)ncnc32)[C@H](O)[C@@H]1O	inactive [at 9.29 µM]	
CCC(=O)N[C@@H]1Cc2ccccc2[C@H](c2ccccc2)C1	inactive	
C[C@@H]1O[C@@H](O[C@H]2[C@H](O)[C@@H](C(=O)O)O[C@@H](O[C@H]3CC[C@@]4(C)C(CC[C@]5(C)C4CC=C4C6CC(C)(C)CC[C@]6(C(=O)O)CC[C@]45C)C3(C)C)[C@@H]2O[C@@H]2O[C@H](CO)[C@@H](O)[C@H](O)[C@H]2O)[C@H](O)[C@H](O)[C@H]1O (stereo not given in full)	inactive [at 9.29 µM]	
O=c1c2cccnc2n(-c2cccc([N+](=O)[O-])c2)c(=O)n1Cc1ccncc1	inactive	
C=C1C[C@]23C[C@H]1CC[C@H]2[C@@]12C=C[C@H](O)[C@@](C)(C(=O)O1)[C@H]2[C@@H]3C(=O)O	inactive	
C=C1C2=CC(O)C(C)C1(C)CC/C(C)=C/CCC1(C)OC1C2=O (stereo not given)	inactive	
C[C@@H]1O[C@@H](O[C@H]2[C@H](OC(=O)[C@]34CCC(C)(C)C[C@H]3C3=CCC5[C@@]6(C)C[C@H](O)[C@H](O[C@@H]7O[C@H](CO[C@@H]8OC[C@H](O)[C@H](O)[C@H]8O)[C@@H](O)[C@H](O)[C@H]7O)C(C)(C)C6CC[C@@]5(C)[C@]3(C)C[C@H]4O)OC[C@@H](O)[C@@H]2O)[C@H](O)[C@H](O[C@@H]2OC[C@](O)(CO)[C@H]2O)[C@H]1O[C@@H]1OC[C@H](O)[C@H](O[C@@H]2OC[C@@H](O)[C@H](O)[C@H]2O)[C@H]1O (stereo not given in full)	inactive [at 9.29 µM]	
C=C1C(O[C@@H]2O[C@H](CO)[C@@H](O)[C@H](O)[C@@H]2O)CC2C(C)(C)C(O)CCC2(C)C1CC/C(C)=C\CO (stereo not given in full)	inactive [at 17.4 µM]	
C=C1C(=O)OC2CC(C)=C(C(C)CCCO[C@@H]3O[C@H](CO)[C@@H](O)[C@H](O)[C@H]3O)C(O)C12 (stereo not given in full)	inactive [at 17.4 µM]	
CC(=O)c1cnc2ccc(-c3cc(Cl)c(O)c(Cl)c3)nc2c1NC1CCC(CN(C)C)CC1 (stereo not given)		13 nM (active)
Nc1nonc1C(=Nc1ccc(F)c(Cl)c1)NO	inactive	
C=CC(C)(C)C12CC3C(=O)NC(Cc4cnc[nH]4)C(=O)N3C1Nc1ccccc12 (stereo not given)	inactive	
